Drawing on PubChem BioAssay (NCI), this text covers growth for 29 compounds.

Several values for one entry are separate records, joined by “and”; a condition that tells them apart may be missing. Equal values may be shown once. About 83,000 compounds went through this panel and 20% of them were active in at least one assay; those are over-represented in the sample as a whole.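 In brief: 96-well plates, 48 h treatment, single concentration, percent growth endpoint.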 Activity calls are given as the source filed them. Rule for the calls: active = growth percent below 10; inactive = the rest.

The test system of the test is HL-60(TB) leukemia. The test can be described thus: NCI-60 one-dose screen, 48 h (100 = growth as untreated, 0 = no growth, -100 = all killed). To be noted: 10 µM unless noted.
On to `NS(=O)(=O)N(c1cc(C(F)(F)F)cc(C(F)(F)F)c1)C1CCN(Cc2ccc(C(F)(F)F)cc2)CC1`, for which the growth was 37.3% (inactive).

`COc1cc(NC(=O)CCl)ccc(=O)c1`: the growth is 77.1% (inactive).

Regarding `C#CCn1c(-c2cccc(OCCCCl)c2)nc2c1c(=O)n(C)c(=O)n2C`, the growth is -15.7% (active).

With `CN1CCN(C2CCN(C(=O)Nc3cc(Oc4ccc(NC(=O)C5(C(=O)Nc6ccc(F)cc6)CC5)c(F)c4)ccn3)CC2)CC1`, the growth was -44.7% (active) and 121% (inactive).

Take `COc1ccc(C(=O)N2NC(=O)/C(=C/c3ccccc3F)N=C2c2ccccc2)cc1`: the growth is 93.9% (inactive).

On to `CN(C)Cc1ccc(NC(=O)c2cncc(C#Cc3cnc(N)c4ncccc34)c2)cc1F`, for which the growth was 83.7% (inactive).

On to `COc1ccc(NC(=O)c2sc3nc(C)c(C(=O)/C=C/c4cccc(OC)c4)cc3c2N)cc1`, for which the growth was 33.6% (inactive).

For `O=C(Cc1ccc(/C=C/C(=O)c2ncc[nH]2)cc1)Nc1ccc(C(F)(F)F)cc1`, the growth was -5.94% (active).

On to `CCC1=C[C@]2(C3CC(=O)N(c4ccccc4)C3=O)CC(C(C)(C)C)C[C@@H]2[C@@H]2C(=O)N(c3ccccc3)C(=O)[C@H]12` (some centres undefined), for which the growth was 84.1% (inactive).

Turning to `CN(C)CCn1cc(-c2ccc3c(Nc4ccc(CC(=O)Nc5cccc(F)c5)cc4)ncnc3c2)cn1`, the growth is -55.3% [30 µM] (active).

With `CC(=O)NC1C(O[C@H]2C[C@H]3[C@@H]4CC=C5C[C@@H](O)CC[C@]5(C)[C@H]4CC[C@]3(C)[C@H]2[C@H](C)C(=O)CCC(C)C)OCC(O)C1O` (some centres undefined), the growth is 10.1% (inactive).

On to `O=C(c1nn(-c2ccc(Cl)cc2)cc1O)n1nc(C(F)(F)F)cc1-c1ccccc1`, for which the growth was -14.8% (active).

For the compound `O=C(NCCc1ccccc1)C1CCC(=O)N1Cc1ccc(Br)cc1` (centres undefined), the growth is 89% (inactive).

In the case of `COc1cc(NC(=O)C#Cc2ccccc2)c(OC)cc1Cl`, the growth was 42.7% (inactive).

Regarding `O=C(c1ccccc1)c1cc2ccccc2oc1=O`, the growth was 64.6% (inactive).

Consider `Cc1ncc(CO)c(C(=O)O)c1O`, for which the growth is 84.2% (inactive).

As for `Fc1cc(C2=NNC(c3ccc[nH]3)C2)ccc1-n1ccc(C(F)(F)F)n1` (centres undefined), the growth is 55.3% (inactive).

Consider `Nc1cc(-c2nc3sccn3c2-c2ccnc(NCCCNS(=O)(=O)c3ccc(F)cc3)n2)ccc1F`, for which the growth is 63.6% (inactive).

In the case of `CC(C)(C)c1cnc(CSc2cnc(NC(=O)C3CCNCC3)s2)o1`, the growth was -40.4% (active).

Turning to `CCOC(=O)c1c(C)nc2c(c1N)CC(=O)N2Cc1cc(F)cc(Cl)c1`, the growth was 79.1% (inactive).

For the compound `O=C1CNC(c2ccccc2)C(c2ccccc2)N1` (centres undefined), the growth is 106% (inactive).

On to `O=C(Nc1ccc(Oc2cccc(F)c2)c(Cl)c1)c1cccnc1`, for which the growth was 12.1% (inactive).

As for `CC(CN=Cc1ccccc1O)N=Cc1ccccc1O` (centres undefined), the growth was 110% (inactive) and 83% (inactive).

Turning to `O=C(CCc1nnc(CN(c2ccccc2)c2ccccc2)o1)c1nc2ccccc2[nH]1`, the growth is 84.1% (inactive).

As for `COc1cc(-c2nccc3cc4c(cc23)OCO4)cc(OC)c1OC`, the growth is 5.43% (active) and 9.65% (active).

In the case of `COc1ccc(-c2nocc2-c2cc(OC)c(OC)c(OC)c2)cc1`, the growth is -14.7% (active).

For the compound `Fc1ccc(-c2nnc(-c3c(-c4ccc(F)cc4)nc4ncccn34)o2)cc1`, the growth was 87.8% (inactive).

For `CC(C)(C)n1cc(-c2ccnc(NCCCNS(=O)(=O)c3ccc(F)cc3)c2)c(-c2cccc(F)c2)n1`, the growth is 38.2% (inactive).

Consider `Cc1ccc(C2CC(c3ccc(Nc4nc(NCCO)nc(NCCO)n4)cc3)=NN2c2ccc(Cl)cc2)cc1` (centres undefined), for which the growth was 80.7% (inactive).
